Source: PubChem (The Scripps Research Institute Molecular Screening Center)
Only some compounds are listed: those with a hit (about 2.3% of all), similar ones and a draw of the others.
UHRF1 binding = human UHRF1 methylated DNA binding inhibitors; Q96T88; UHRF1 binding to methylated oligo, TR-FRET; inhibition, % at 4.4 µM; 370,000 tested, 0.75% active; AID 687016; in the data active means inhibition above about 21%;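 further: UHRF1 SRA domain binding a hemimethylated CpG hairpin DNA probe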
Target sequence (Q96T88 whole entry, looked up, the tested form may be a part): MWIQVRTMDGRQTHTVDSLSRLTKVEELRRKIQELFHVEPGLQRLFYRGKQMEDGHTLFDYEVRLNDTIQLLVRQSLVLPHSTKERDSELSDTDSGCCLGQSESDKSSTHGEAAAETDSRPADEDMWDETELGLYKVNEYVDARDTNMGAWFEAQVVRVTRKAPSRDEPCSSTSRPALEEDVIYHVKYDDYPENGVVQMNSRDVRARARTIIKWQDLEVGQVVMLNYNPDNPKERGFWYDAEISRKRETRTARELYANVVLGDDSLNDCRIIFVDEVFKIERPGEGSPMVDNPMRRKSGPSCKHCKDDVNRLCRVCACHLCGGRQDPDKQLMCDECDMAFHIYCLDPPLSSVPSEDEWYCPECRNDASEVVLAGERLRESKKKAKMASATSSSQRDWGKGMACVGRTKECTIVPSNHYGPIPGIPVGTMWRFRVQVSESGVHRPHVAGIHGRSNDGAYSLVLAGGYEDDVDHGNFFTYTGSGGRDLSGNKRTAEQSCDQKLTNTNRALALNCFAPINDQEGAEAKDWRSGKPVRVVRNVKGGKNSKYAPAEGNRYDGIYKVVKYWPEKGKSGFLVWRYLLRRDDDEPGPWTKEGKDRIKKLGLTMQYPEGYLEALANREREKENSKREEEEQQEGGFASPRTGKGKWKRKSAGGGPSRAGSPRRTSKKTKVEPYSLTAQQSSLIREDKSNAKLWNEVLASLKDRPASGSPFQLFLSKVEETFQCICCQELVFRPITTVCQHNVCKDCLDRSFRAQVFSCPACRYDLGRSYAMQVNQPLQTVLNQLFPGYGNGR
LEDGF integ inh = blocks HIV-1 LEDGF/p75-dependent DNA integration | TR-FRET IN-LEDGF/p75 DNA integration, Eu/Cy5 | inhibition, % at 3.7 µM | 370,000 tested, 0.64% active;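 active means inhibition above the screen-wide mean plus 3 SD, cut at about 13% in these data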;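 further: signal is the Cy5 over europium emission ratio at 671 and 618 nm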
PLCg1 inh = inhibitors of human phospholipase C gamma1. P19174. purified PLC-gamma1, fluorogenic substrate, fluorescence. inhibition, % at 12.2 µM. 370,000 tested, 0.84% active. AID 720700; in the data active means inhibition above about 9.5%
PLC-beta3 inh = PLC-beta3 (human) inhibition, primary screen | Q01970 | Purified PLC-beta3, fluorogenic substrate, fluorescence | 370,000 tested, 0.18% active | inhibition, % at 12.2 µM
MBD2 inh = MBD2-methylated oligo binding inhibition. inhibition, % at 4.4 µM. TR-FRET, MBD2 binding to methylated oligonucleotide. 370,000 tested, 0.31% active; in the data active means inhibition above about 13%
PLCgamma1 ctr = inhibits human PLC-gamma1 in PLC-beta3 counter-screen. purified PLC-gamma1, fluorogenic substrate, fluorescence. shares compounds with PLCg1 inh. inhibition, % at 12.3 µM. 3,300 tested, 3.1% active; in the data active means inhibition above about 9.5%
PLCb3 confirm = confirmation of human PLC-beta3 inhibitors | shares compounds with PLCg1 inh | inhibition, % at 12.3 µM | purified PLC-beta3, fluorogenic substrate fluorescence | 3,300 tested, 1% active
Large screens that a line does not name were inactive (follow-up assays come after a bar, where shown); ! = not confirmed by another sample. Unless noted, no stated cut-off is given here; in the data, active means inhibition above about 11%; inactive means the rest.

Clc1ccccc1OCCN1CCC(Cc2ccccc2)CC1	PLCg1 inh 20.3, PLC-beta3 inh 18.3 | PLCgamma1 ctr inactive | PLCb3 confirm inactive
c1ccc(Cn2ncc3ccccc32)cc1	PLCg1 inh 14.9 | PLCgamma1 ctr inactive | PLCb3 confirm inactive
Cc1ccc(C(=O)Cn2nnc(-c3ccccc3-n3cnnn3)n2)cc1	none
O=S(=O)(c1ccc(F)cc1)N1CCN(CC(O)COCc2ccccc2)CC1 (centres undefined)	none
Cc1ccc(NC(=O)CSc2n[nH]c(-c3ccco3)n2)cc1	none
CN(C(=O)COC(=O)c1cccc(S(=O)(=O)N2CCCCCC2)c1)c1ccccc1	none
COC(=O)[C@]12C[C@H](CC(=O)NCC34CC5CC(CC(C5)C3)C4)C(=O)N(Cc3ccco3)C1=C[C@H](C(C)(C)C)O[C@@H]2C	none
CCCCc1nc(Cl)c(C#N)c2c1CCC2	none
O=C(c1ccc([N+](=O)[O-])o1)N1CCN(c2nc3c(F)cc(F)cc3s2)CC1	PLCg1 inh 15 | PLCgamma1 ctr inactive | PLCb3 confirm inactive
CCOC(=O)[C@@]12CCC3=C1N(CCC3)C(=O)[C@H](CC(=O)NCCCOC)C2	none
Cc1ccc(Cn2cccc2C2=NC(C)CO2)cc1 (centres undefined)	PLCg1 inh 11.3 | PLCgamma1 ctr inactive | PLCb3 confirm inactive
O=C(NCCO)c1ccc(Cl)c(Cl)c1	none
CCC1CCc2sc(C(=O)N(C)CC(=O)Nc3ccc(OC)cc3)cc2C1 (centres undefined)	none
CN1C(=O)c2cc(NC(=O)Nc3ccccc3)ccc2OC[C@H]2O[C@@H](CC(=O)NC3CCC3)CC[C@@H]21	none
CCC(C)Nc1nc2c(c(=O)[nH]c(=O)n2C)n1CCC(C)C (centres undefined)	PLCg1 inh 10, PLC-beta3 inh 11 | PLCgamma1 ctr inactive | PLCb3 confirm inactive
COc1ccc(N2CC(C(=O)Nc3cccc(C)n3)CC2=O)cc1 (centres undefined)	PLCg1 inh 10.4 | PLCgamma1 ctr inactive | PLCb3 confirm inactive
CC(=O)N1CCC(C(=O)Nc2ccc(S(=O)(=O)N3CCC(C)CC3)cc2)CC1	PLCg1 inh 9.6 | PLCgamma1 ctr inactive | PLCb3 confirm inactive
COc1cccc(N2CCN(CC(=O)NCc3ccc(F)cc3)CC2)c1	none
CCN(CC)C(=O)CC[C@H]1CC[C@]2(CCCN(Cc3ccccc3)C2)O1	none
Cc1cccc(N2CCN(C(c3ccccc3)c3nnnn3C(C)(C)C)CC2)c1C (centres undefined)	none
Cc1ccc(CN2CCN(/N=C/c3sccc3C)CC2)c(C)c1	PLCg1 inh 11 | PLCgamma1 ctr inactive | PLCb3 confirm inactive
CC1=[N+]([O-])C(C)(C)CC(C)(C)c2ccccc21	PLC-beta3 inh 12 | PLCgamma1 ctr inactive | PLCb3 confirm inactive
Cc1cccc(CN2CCN(C3CN(Cc4cn(Cc5cccc(Cl)c5)nn4)S(=O)(=O)C3)CC2)c1 (centres undefined)	none
Cc1cccc(NC(=O)c2cc(S(=O)(=O)c3ccccc3)ccc2Cl)c1	PLCg1 inh 11.1 | PLCgamma1 ctr inactive | PLCb3 confirm inactive
CCN1C(=O)C(CC(=O)Nc2ccc(OC)cc2)N(CCc2ccc(OC)cc2)C1=S (centres undefined)	PLC-beta3 inh 14 | PLCgamma1 ctr inactive | PLCb3 confirm inactive
CCCC1CCC2(CC1)CCC2OC(=S)Nc1ccc(I)cc1 (centres undefined)	none
CCOC1=C2[C@@H](CN(S(=O)(=O)c3ccccc3C)[C@H]2c2ccc(Cl)cc2)[C@H]2C(=O)N(C3CCCCC3)C(=O)[C@H]2C1	none
CC(C)(C)NC(=O)[C@@H]1C[C@@H]2CCCC[C@@H]2CN1C[C@@H](O)[C@H](Cc1ccccc1)NC(=O)[C@H](CC(N)=O)NC(=O)c1ccc2ccccc2n1	PLCg1 inh 9.7! | PLCgamma1 ctr inactive | PLCb3 confirm inactive
COc1cc(S(=O)(=O)N2CCN(c3ccccc3)CC2)ccc1Cl	PLCg1 inh 10 | PLCgamma1 ctr inactive | PLCb3 confirm inactive
COC(=O)C1CN(Cc2ccccc2)CCS(=O)(=O)N1Cc1cn(Cc2ccc(C)cc2)nn1 (centres undefined)	none
CCn1c(O)c(C2=NCCCC2)c2ccccc21	PLCg1 inh 9.7 | PLCgamma1 ctr inactive | PLCb3 confirm inactive
O=C1CCC(=O)N1c1ccc(CSc2nc3ccccc3[nH]2)cc1	PLCg1 inh 11 | PLCgamma1 ctr inactive | PLCb3 confirm inactive
Cc1nn(-c2ccccc2)c(Cl)c1C(=O)NCCCCNC(=O)c1c(C)nn(-c2ccccc2)c1Cl	PLCg1 inh 12, PLC-beta3 inh 14 | PLCgamma1 ctr inactive | PLCb3 confirm inactive
COc1ccc(-n2c(COc3ccc(Cl)cc3)nnc2SCC(=O)Nc2ccc3c(c2)OCO3)cc1	none
CCOc1ccc(N2CC(C(=O)Nc3cccc(S(=O)(=O)N4CCCCC4)c3)CC2=O)cc1 (centres undefined)	PLCg1 inh 10.9 | PLCgamma1 ctr inactive | PLCb3 confirm inactive
Cc1cccc(C)c1NC(=O)CSc1nnc(Cc2ccccc2)o1	none
CCN(CC(=O)Nc1ccc2c(c1)OCCO2)C(=O)COc1cc(C)ccc1Cl	PLCg1 inh 12 | PLCgamma1 ctr inactive | PLCb3 confirm inactive
N/C(=N\N=C\c1ccc2c(c1)OCO2)c1nonc1N	PLCg1 inh 9.8, PLC-beta3 inh 13 | PLCgamma1 ctr inactive | PLCb3 confirm inactive
Cc1ccc(CN2CCN(/N=C/c3ccc(C(F)(F)F)cc3)CC2)cc1	PLCg1 inh 10 | PLCgamma1 ctr inactive | PLCb3 confirm inactive
CC1CCN(C(=O)CSc2nc3c(cnn3-c3ccc(Cl)cc3)c(=O)[nH]2)CC1	PLCg1 inh 10.0, PLC-beta3 inh 11.3 | PLCgamma1 ctr inactive | PLCb3 confirm inactive
N=C(N)SCc1cn(-c2ccccc2)nc1-c1ccc(Br)cc1	PLCg1 inh 9.5 | PLCgamma1 ctr inactive | PLCb3 confirm inactive
CN1C(=O)CSC1=NC12CC3CC(CC(C3)C1)C2	PLCg1 inh 10.7 | PLCgamma1 ctr inactive | PLCb3 confirm inactive
Cc1ccc(NC=C(S(=O)(=O)c2ccccc2)S(=O)(=O)c2ccccc2)c(C)c1	PLCg1 inh 13 | PLCgamma1 ctr inactive | PLCb3 confirm inactive
CC(OC(=O)c1cccc(S(=O)(=O)N2CCCCC2)c1)C(=O)NCC1CCCCC1 (centres undefined)	PLCg1 inh 9.9 | PLCgamma1 ctr inactive | PLCb3 confirm inactive
CC(C)c1nc2c(s1)CCc1onc(-c3ccc(Cl)cc3)c1-2	none
CC(=O)Nc1cccc(C(=O)/C=C/c2ccco2)c1	none
COc1ccc(S(=O)(=O)NCC(=O)NCc2cc(=O)n(C)c(=O)n2C)cc1C	PLCg1 inh 9.9 | PLCgamma1 ctr inactive | PLCb3 confirm inactive
C(=N/N1CCN(c2ccccc2)CC1)/c1ccco1	none
COc1cccc(CNc2cccc3cccnc23)c1O	none
CC(C)CNC(=O)c1cc([N+](=O)[O-])ccc1N1CCOCC1	PLCg1 inh 11 | PLCgamma1 ctr inactive | PLCb3 confirm inactive
Cc1ccc([C@@H]2[C@@H]3C(=O)N(c4ccccc4)C(=O)[C@@H]3[C@]3(Cc4ccccc4)C(=O)N(CC4CC4)CC(=O)N23)o1	none
Cc1ccc(-c2ccc(/C=N/NC(=S)Nc3ccccc3)o2)cc1[N+](=O)[O-]	PLCg1 inh 9.7 | PLCgamma1 ctr inactive | PLCb3 confirm inactive
